Compound activity deposited in PubChem by several laboratories.
KCC2 mod – modulates chloride dependent transport by human KCC2; Q9H2X9; KCC2 cells, thallium flux FluoZin-2 fluorescence; B-score of Tl+ flux slope (higher = more flux/activation; lower = inhibition) at 10 µM; 190,000 compounds, 2.2% hits; AID 1456;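 active = thallium flux slope and its plate-corrected score both differing from the plate sample mean at a set confidence after two filtering rounds, in either direction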;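 note: slope of fluorescence scaled to starting intensity during 10 to 20 s after thallium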
Target sequence (Q9H2X9 whole entry, looked up): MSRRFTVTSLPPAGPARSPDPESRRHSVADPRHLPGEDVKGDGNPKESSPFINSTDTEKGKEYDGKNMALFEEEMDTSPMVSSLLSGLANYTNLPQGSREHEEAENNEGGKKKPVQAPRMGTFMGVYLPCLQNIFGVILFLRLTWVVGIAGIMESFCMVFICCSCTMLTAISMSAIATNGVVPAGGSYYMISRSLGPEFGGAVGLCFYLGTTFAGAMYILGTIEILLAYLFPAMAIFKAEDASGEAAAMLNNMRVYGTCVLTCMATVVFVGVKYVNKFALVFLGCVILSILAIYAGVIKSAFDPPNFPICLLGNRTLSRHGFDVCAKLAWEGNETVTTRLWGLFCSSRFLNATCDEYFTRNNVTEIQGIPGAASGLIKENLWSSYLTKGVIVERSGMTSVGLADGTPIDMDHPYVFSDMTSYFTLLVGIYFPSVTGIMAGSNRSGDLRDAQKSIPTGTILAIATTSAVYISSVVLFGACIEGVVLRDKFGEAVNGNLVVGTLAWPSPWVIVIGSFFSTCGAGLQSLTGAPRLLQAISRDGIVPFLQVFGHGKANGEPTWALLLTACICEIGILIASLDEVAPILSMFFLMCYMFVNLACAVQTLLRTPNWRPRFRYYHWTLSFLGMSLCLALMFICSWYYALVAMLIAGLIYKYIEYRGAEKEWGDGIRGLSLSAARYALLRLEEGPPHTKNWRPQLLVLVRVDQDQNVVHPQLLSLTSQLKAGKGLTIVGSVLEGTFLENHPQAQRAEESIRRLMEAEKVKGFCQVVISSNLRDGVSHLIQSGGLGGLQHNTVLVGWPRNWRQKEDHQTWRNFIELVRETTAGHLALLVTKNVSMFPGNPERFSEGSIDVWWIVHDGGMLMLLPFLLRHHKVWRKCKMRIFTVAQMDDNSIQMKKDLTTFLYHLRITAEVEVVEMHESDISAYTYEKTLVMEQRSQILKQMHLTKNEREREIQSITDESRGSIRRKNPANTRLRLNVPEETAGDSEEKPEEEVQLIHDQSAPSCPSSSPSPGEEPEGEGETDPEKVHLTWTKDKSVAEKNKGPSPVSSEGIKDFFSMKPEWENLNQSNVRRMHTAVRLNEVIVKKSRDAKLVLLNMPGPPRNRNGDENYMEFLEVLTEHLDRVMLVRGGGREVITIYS
HSV augment – HSV replication enhancement. HSV replication augmentation in cells, fold increase. maximum fold increase. 220,000 compounds, 0.005% hits. AID 1956; in the data active = maximum fold increase above about 1.5; inconclusive = no clear call, values can overlap the other calls; tested in PC3 cells
Measles CPE – protection of cells from measles virus; Measles virus-infected cells, CPE protection, absorbance; protection (pct of control), % at 4 µM; 140,000 compounds, 1.5% hits; AID 841; in the data active = protection mostly above about 24%, no sharp cut-off; inactive = mostly below about 26%
ROMK mod – modulators of human ROMK potassium channel; B-score at 10 µM; Tet-inducible ROMK, thallium flux fluorescence; actives lie on both sides; 130,000 compounds, 2% hits; P48048;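 active = signal ratio slope over the read window, or its plate-corrected B-score, at least 3 SD from the plate mean, either direction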;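 note: B-score of the F/F0 ratio slope over 7 to 12 s after thallium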
Arbovirus inh – antivirals against arbovirus infection. arbovirus infection cell-based antiviral screen. inhibition, % at 10 µM. 200,000 compounds, 0.37% hits; in the data active = inhibition above about 30%
ROMK hit retest – confirmation of human ROMK potassium channel modulators | 3,000 compounds, 54% hits | normalized thallium flux (F/F0 slope) at 10 µM | AID 1917 | shares compounds with ROMK mod | ROMK thallium flux, fluorescence ratio; hits give low values;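 active = Flux at 10 µM at least 3 SD below or above vehicle control mean in one or both replicates; inconclusive = no clear call, values can overlap the other calls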
* hit, by the source's call. An excerpt weighted towards active compounds, which were near 4% of everything screened.

For O=[N+]([O-])c1ccc(S(=O)(=O)N2CCN(Cc3c[nH]c4ccccc34)CC2)cc1 the results were KCC2 mod 0.16, HSV augment inactive, Measles CPE 33.0, ROMK mod -2.7*, Arbovirus inh 0.9 and ROMK hit retest 0.0565*.
Screening O=C(CCc1ccccc1)Nc1ccncc1 returned KCC2 mod -0.342, HSV augment inactive, Measles CPE 13.3 and Arbovirus inh 14.4.
Screening O=C(CSc1nnc(Cc2cccs2)n1Cc1ccco1)Nc1ccc(Br)cc1 returned KCC2 mod -0.513, HSV augment inactive, Measles CPE 20.5, ROMK mod -2.92*, Arbovirus inh -43.2 and ROMK hit retest inconclusive.
COc1ccc(C2NCCc3c2[nH]c2ccccc32)cc1CSc1nc2ccccc2s1 (stereo unspecified) was read as KCC2 mod 0.407, HSV augment inactive, Measles CPE 14.2, ROMK mod -2.2 and Arbovirus inh -35.2.
`O=c1c2ccccc2c(C=NCc2ccccn2)c(O)n1-c1ccccc1` gave KCC2 mod -0.412, HSV augment inactive, Measles CPE 14.1, Arbovirus inh -15.7 and ROMK hit retest 0.0883.
`COc1ccc(S(=O)(=O)NCC(c2cccnc2)N2CCN(c3ccccc3)CC2)cc1C` (stereo unspecified) gave KCC2 mod 0.85, Measles CPE 21.1, ROMK mod -0.0922 and Arbovirus inh 1.3.
N=c1c2c(-c3ccccc3)c(-c3ccccc3)n(Cc3ccco3)c2ncn1CCCn1ccnc1 was read as KCC2 mod 1.83, Measles CPE 4.7, ROMK mod -5.57*, Arbovirus inh -41.6 and ROMK hit retest 0.0485*.
Screening COC(=O)NC(=S)N1CCOCC1 returned KCC2 mod 0.736, Measles CPE 7.0, ROMK mod 0.162 and Arbovirus inh 1.9.
Screening Cc1cccc(N2CCN(C(=O)CC(NC(=O)c3ccccc3Cl)c3ccccc3)CC2)c1C (stereo unspecified) returned KCC2 mod -1.37, HSV augment inactive, Measles CPE 7.5, ROMK mod -4.71*, Arbovirus inh -26.8 and ROMK hit retest 0.054*.
For Cc1csc2c(N3CCN(C(=S)Nc4ccc(F)cc4F)CC3)ncnc12 the results were KCC2 mod -1.46, HSV augment inactive, ROMK mod -3.3* and ROMK hit retest 0.0609*.
For O=S(=O)(CC(CN1CCCCC1)N1CCCCC1)c1ccc2ccccc2c1 (stereo unspecified) the results were KCC2 mod 0.245, HSV augment inactive, ROMK mod -5.83*, Arbovirus inh -34.4 and ROMK hit retest 0.0588*.
For CCOc1cc(/C=C(\C#N)c2[nH]nc(N)c2C#N)ccc1O the results were HSV augment inactive, Measles CPE 31.2, ROMK mod 4.79*, Arbovirus inh -2.7 and ROMK hit retest 0.0883.
For CCOc1cccc(C2C(C(=O)c3ccc(C)o3)=C(O)C(=O)N2c2nccs2)c1 (stereo unspecified) the results were KCC2 mod -2.2, HSV augment inconclusive, Measles CPE 5.0, ROMK mod -5.41*, Arbovirus inh -7.1 and ROMK hit retest 0.0379*.
C=CCN(CC=C)S(=O)(=O)c1ccc(NC(=S)NC(=O)/C=C/c2cccc3ccccc23)cc1 was read as KCC2 mod -0.439, HSV augment inactive, Measles CPE 2.6, ROMK mod 0.0585 and Arbovirus inh -3.7.
`Cc1ccccc1NC(=O)NCCc1nc2ccccc2[nH]1` gave KCC2 mod 0.115, HSV augment inactive, Measles CPE 14.8, ROMK mod -0.0245 and Arbovirus inh 15.3.
CCCc1nc(SCC(=O)N2CCCc3ccccc32)c2c(=O)n(C)c(=O)n(C)c2n1 was read as KCC2 mod -1.06, HSV augment inactive, Measles CPE 4.9, Arbovirus inh -47.2 and ROMK hit retest 0.0568*.
`COc1cccc(-c2csc(N3CCN(C(=O)C4CCCCC4)CC3)n2)c1` gave KCC2 mod -1.06, Measles CPE 4.7, Arbovirus inh -4.6 and ROMK hit retest inconclusive.
Screening COc1ccc(C(C)(C)C)cc1NC(=O)C1CC=CCC1C(=O)O (stereo unspecified) returned HSV augment inactive, Measles CPE 14.9, ROMK mod 0.172 and Arbovirus inh 5.0.
N#Cc1ccccc1Cn1c(=O)n(CCCC(=O)NCc2ccc3c(c2)OCO3)c(=O)c2ccccc21 was read as KCC2 mod 0.686, HSV augment inactive, Measles CPE 3.8, ROMK mod 3.59*, Arbovirus inh 6.7 and ROMK hit retest 0.0864.
`Cc1ccc(NCCCCO)cc1C` gave KCC2 mod -0.572, HSV augment inactive, ROMK mod 0.43 and Arbovirus inh 0.5.
CCCOC(=O)CCCCCCCCC(O)CN1CCCCC1 (stereo unspecified) was read as KCC2 mod -0.0288, HSV augment inactive, ROMK mod -1.54 and Arbovirus inh 12.0.
`OCCC1CN(Cc2ccccc2-c2ccco2)CCN1C1CCCC1` (stereo unspecified) gave KCC2 mod -2.92, HSV augment inactive, ROMK mod -3.97*, Arbovirus inh -10.7 and ROMK hit retest 0.0506*.
Screening NNc1nc2c(F)cccc2s1 returned KCC2 mod 0.0273, HSV augment inactive, Measles CPE 11.8 and Arbovirus inh 2.9.
For COc1ccc(OC)c(C(=O)c2coc3ccc(OCC(=O)O)cc23)c1 the results were HSV augment inactive, Measles CPE 7.4, ROMK mod 2.81*, Arbovirus inh 3.4 and ROMK hit retest 0.0703.
COC(=O)NCN1C(=O)C2C3C=CC(C3)C2C1=O (stereo unspecified) was read as KCC2 mod 0.128, HSV augment inactive, ROMK mod 0.39 and Arbovirus inh 6.0.
For CN(C)c1ncnc2c1NC1=C(S2)C(=NCCCC(=O)O)CC(C)(C)C1 the results were KCC2 mod 0.308, HSV augment inactive, Measles CPE 10.1 and Arbovirus inh 6.2.
CCOC(=O)C1=C(C)N=C2SC(C(=O)OC)=CC(=O)N2C1c1ccc(OC)cc1 (stereo unspecified) was read as KCC2 mod 0.419, HSV augment inactive, ROMK mod -4.49*, Arbovirus inh -0.5 and ROMK hit retest 0.0544*.
`CCOc1ccccc1CNCc1ccc(F)cc1` gave KCC2 mod 0.225, HSV augment inactive, ROMK mod -0.326 and Arbovirus inh 3.8.
`COC(=O)[C@@]1(Cc2ccc(F)cc2)[C@H]2c3cc(C(=O)N(C)C)n(Cc4ccc(OC)c(OC)c4)c3C[C@H]2CN1C(=O)c1ccccc1` gave KCC2 mod -0.586, HSV augment inactive, Measles CPE 8.9, ROMK mod -3.53*, Arbovirus inh -6.5 and ROMK hit retest 0.057*.
O=C(C[n+]1cccc(CNC(=O)c2ccc(OC(F)F)cc2)c1)Nc1ccccc1Cl was read as KCC2 mod 0.0133, HSV augment inactive, Measles CPE 7.0 and Arbovirus inh -2.2.
Cc1cc(N2CCN(C)CC2)ccc1NC(=O)c1c2c(nc3ccccc13)CCN(Cc1ccccc1)C2 was read as KCC2 mod -0.855, ROMK mod -1.08 and Arbovirus inh -29.8.
`CS(=O)(=O)c1nc(-c2ccc(F)cc2)cc(C(F)(F)F)n1` gave KCC2 mod -0.844, HSV augment inactive, ROMK mod -2.55*, Arbovirus inh -28.5 and ROMK hit retest 0.0583*.
For Cc1cc(C)n2nc(C(=O)NCCc3ccccc3)nc2n1 the results were KCC2 mod 0.15, HSV augment inactive, Measles CPE 15.1, ROMK mod -0.572 and Arbovirus inh -3.2.
